Of roughly 7,900 targets only a part is listed; those with a hit were picked by preference. About 0.6% of all pairs of compound and target were hits. A number with no mark means an inactive call.
Legend:
Test in all cases: log2 fold change, soluble protein after heating vs DMSO (PISA); higher = thermal stabilisation; K562 cells, 10 uM, 30 min; active = over 0.2 and 3.5 SD of the protein, either way, in both replicates (recomputed)
[1] = compound: C1=CC=C(C=C1)[C@H](COC2=CC3=C(C=C2)NC(=O)N3)NC(=O)C4=CC=CN(C4=O)CC5=CC(=C(C=C5)F)F
How it was run: (§1)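 Thermal stability values are relative to control samples and come from duplicates. They are expressed as log2 fold changes. For measurement, K562 cells (2×10^6 cells/mL) received 10 μM compound for 30 min, and aliquots were heated for 3 min over 48°C-58°C, pooled, and extracted at 4°C in PBS with 0.5% NP-40. Soluble protein, the supernatant after 21,000xg for 90 min, was quantified by TMTpro 16plex LC-MS/MS with equalised channel sums.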

[2] = compound: CC1=C(SC2=C1C(=N[C@H](C3=NN=C(N32)C)CC(=O)N)C4=CC=C(C=C4)Cl)C
How it was run: as §1

[3] = compound: CC1=C2C(=CC=C1)N=C(N(C2=O)C3=CC=CC=C3C)CN4C=NC5=C(N=CN=C54)N
How it was run: as §1

[4] = compound: Cc1sc2c(c1C)C(c1ccc(Cl)cc1)=N[C@@H](CC(=O)OC(C)(C)C)c1nnc(C)n1-2
How it was run: as §1

[5] = compound: c1ccc([C@@H]2C[C@H]2NC2CCNCC2)cc1
How it was run: as §1

ZNF277 (UniProt Q9NRM2)
UniProt Q9NRM2, sequence (Q9NRM2 whole entry, looked up): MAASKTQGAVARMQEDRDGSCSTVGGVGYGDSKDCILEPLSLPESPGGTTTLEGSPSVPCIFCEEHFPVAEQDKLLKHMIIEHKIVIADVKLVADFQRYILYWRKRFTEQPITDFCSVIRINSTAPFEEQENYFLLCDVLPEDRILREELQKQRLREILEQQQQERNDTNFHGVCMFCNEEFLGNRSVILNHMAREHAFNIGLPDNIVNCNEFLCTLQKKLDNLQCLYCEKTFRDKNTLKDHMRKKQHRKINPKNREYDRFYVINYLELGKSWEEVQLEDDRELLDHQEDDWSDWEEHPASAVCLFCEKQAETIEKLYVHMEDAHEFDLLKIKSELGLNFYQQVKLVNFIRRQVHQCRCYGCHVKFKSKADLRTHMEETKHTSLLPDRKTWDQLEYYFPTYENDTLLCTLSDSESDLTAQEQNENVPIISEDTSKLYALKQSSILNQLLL
log2 fold change [1]: -0.134 | log2 fold change [2]: 0.028 | log2 fold change [3]: -0.007 | log2 fold change [4]: 0.286 | log2 fold change [5]: 0

ZYG11B (UniProt Q9C0D3)
UniProt Q9C0D3, sequence (Q9C0D3 whole entry, looked up): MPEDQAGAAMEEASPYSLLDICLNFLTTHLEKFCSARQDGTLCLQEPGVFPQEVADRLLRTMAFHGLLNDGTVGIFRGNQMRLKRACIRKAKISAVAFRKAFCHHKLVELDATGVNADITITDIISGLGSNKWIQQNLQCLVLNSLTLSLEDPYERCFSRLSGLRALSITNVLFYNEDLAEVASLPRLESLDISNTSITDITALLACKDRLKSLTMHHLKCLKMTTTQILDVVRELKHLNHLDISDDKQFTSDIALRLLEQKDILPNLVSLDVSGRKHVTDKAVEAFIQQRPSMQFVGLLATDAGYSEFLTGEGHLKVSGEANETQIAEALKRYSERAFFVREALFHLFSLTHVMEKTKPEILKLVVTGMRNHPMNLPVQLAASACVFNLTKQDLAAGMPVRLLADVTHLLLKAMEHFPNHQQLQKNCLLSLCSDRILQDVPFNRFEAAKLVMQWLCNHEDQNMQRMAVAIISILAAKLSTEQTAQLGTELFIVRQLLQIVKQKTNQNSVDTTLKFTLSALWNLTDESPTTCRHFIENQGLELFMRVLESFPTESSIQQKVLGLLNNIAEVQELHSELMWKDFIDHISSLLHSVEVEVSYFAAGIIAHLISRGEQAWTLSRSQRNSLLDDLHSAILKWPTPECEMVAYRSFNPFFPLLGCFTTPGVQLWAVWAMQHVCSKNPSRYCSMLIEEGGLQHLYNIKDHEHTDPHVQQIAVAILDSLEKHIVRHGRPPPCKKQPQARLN
log2 fold change [1]: 0.057 | log2 fold change [2]: 0.086 | log2 fold change [3]: 0.011 | log2 fold change [4]: -0.02 | log2 fold change [5]: 0.044

ZNF580 (UniProt Q9UK33)
log2 fold change [3]: -0.16 | log2 fold change [4]: 0.029

ZDHHC17 (UniProt Q8IUH5)
log2 fold change [1]: 0.014 | log2 fold change [2]: 0.062 | log2 fold change [3]: -0.082 | log2 fold change [4]: -0.039 | log2 fold change [5]: -0.011

ZNF143 (UniProt P52747)
log2 fold change [1]: 0.015 | log2 fold change [2]: -0.013 | log2 fold change [3]: -0.022 | log2 fold change [4]: 0.064 | log2 fold change [5]: 0.107

ZDHHC7 isoform 2 (UniProt Q9NXF8)
UniProt Q9NXF8, sequence (Q9NXF8 whole entry, looked up): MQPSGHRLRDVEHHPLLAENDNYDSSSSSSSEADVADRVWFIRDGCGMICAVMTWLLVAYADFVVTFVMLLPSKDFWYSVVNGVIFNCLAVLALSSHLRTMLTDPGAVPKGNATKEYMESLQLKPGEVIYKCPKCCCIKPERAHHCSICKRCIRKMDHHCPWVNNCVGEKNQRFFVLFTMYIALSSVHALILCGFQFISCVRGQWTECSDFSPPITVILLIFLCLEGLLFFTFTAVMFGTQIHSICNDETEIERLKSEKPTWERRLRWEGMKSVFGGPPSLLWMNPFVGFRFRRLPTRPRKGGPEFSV
log2 fold change [2]: 0.088 | log2 fold change [3]: 0.131 | log2 fold change [4]: 0.135 | log2 fold change [5]: 0.081

ZDHHC20 (UniProt Q5W0Z9)
log2 fold change [1]: -0.023 | log2 fold change [2]: -0.001 | log2 fold change [3]: -0.047 | log2 fold change [4]: -0.061 | log2 fold change [5]: 0.067

ZC3H18 (UniProt Q86VM9)
log2 fold change [1]: 0.032 | log2 fold change [2]: -0.031 | log2 fold change [3]: 0.035 | log2 fold change [4]: 0.021 | log2 fold change [5]: 0.047

ZFAND6 (UniProt Q6FIF0)
log2 fold change [1]: 0 | log2 fold change [2]: -0.015 | log2 fold change [3]: 0.042 | log2 fold change [4]: -0.143 | log2 fold change [5]: 0.004

ZCCHC17 (UniProt Q9NP64)
log2 fold change [3]: -0.124

YES1 (UniProt P07947)
log2 fold change [1]: 0.025 | log2 fold change [2]: -0.056 | log2 fold change [3]: 0.126 | log2 fold change [4]: -0.005 | log2 fold change [5]: -0.038

ZFPL1 (UniProt O95159)
log2 fold change [1]: 0.09 | log2 fold change [2]: 0.084 | log2 fold change [3]: 0.063 | log2 fold change [4]: -0.042 | log2 fold change [5]: -0.032

YWHAB (UniProt P31946)
UniProt P31946, sequence (P31946 whole entry, looked up): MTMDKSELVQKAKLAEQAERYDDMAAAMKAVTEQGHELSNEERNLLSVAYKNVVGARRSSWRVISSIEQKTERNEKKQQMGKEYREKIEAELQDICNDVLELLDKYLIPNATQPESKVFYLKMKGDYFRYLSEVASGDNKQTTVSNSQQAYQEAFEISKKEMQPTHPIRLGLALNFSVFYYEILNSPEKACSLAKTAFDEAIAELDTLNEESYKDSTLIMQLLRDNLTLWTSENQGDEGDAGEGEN
log2 fold change [1]: -0.024 | log2 fold change [2]: 0.024 | log2 fold change [3]: -0.01 | log2 fold change [4]: -0.004 | log2 fold change [5]: -0.03

YOD1 (UniProt Q5VVQ6)
UniProt Q5VVQ6, sequence (Q5VVQ6 whole entry, looked up): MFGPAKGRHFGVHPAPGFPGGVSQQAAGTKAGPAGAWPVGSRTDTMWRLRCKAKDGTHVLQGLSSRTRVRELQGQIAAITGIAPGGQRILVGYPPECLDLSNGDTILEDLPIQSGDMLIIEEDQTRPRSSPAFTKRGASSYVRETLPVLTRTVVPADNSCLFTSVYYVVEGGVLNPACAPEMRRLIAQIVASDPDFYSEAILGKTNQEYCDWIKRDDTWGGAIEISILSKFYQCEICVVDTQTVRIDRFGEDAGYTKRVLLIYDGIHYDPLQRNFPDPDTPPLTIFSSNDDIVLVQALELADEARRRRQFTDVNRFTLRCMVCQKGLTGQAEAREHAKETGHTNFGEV
log2 fold change [1]: -0.071 | log2 fold change [2]: 0.035 | log2 fold change [3]: 0.063 | log2 fold change [4]: -0.005 | log2 fold change [5]: 0.046

ZMYM3 (UniProt Q14202)
UniProt Q14202, sequence (Q14202 whole entry, looked up): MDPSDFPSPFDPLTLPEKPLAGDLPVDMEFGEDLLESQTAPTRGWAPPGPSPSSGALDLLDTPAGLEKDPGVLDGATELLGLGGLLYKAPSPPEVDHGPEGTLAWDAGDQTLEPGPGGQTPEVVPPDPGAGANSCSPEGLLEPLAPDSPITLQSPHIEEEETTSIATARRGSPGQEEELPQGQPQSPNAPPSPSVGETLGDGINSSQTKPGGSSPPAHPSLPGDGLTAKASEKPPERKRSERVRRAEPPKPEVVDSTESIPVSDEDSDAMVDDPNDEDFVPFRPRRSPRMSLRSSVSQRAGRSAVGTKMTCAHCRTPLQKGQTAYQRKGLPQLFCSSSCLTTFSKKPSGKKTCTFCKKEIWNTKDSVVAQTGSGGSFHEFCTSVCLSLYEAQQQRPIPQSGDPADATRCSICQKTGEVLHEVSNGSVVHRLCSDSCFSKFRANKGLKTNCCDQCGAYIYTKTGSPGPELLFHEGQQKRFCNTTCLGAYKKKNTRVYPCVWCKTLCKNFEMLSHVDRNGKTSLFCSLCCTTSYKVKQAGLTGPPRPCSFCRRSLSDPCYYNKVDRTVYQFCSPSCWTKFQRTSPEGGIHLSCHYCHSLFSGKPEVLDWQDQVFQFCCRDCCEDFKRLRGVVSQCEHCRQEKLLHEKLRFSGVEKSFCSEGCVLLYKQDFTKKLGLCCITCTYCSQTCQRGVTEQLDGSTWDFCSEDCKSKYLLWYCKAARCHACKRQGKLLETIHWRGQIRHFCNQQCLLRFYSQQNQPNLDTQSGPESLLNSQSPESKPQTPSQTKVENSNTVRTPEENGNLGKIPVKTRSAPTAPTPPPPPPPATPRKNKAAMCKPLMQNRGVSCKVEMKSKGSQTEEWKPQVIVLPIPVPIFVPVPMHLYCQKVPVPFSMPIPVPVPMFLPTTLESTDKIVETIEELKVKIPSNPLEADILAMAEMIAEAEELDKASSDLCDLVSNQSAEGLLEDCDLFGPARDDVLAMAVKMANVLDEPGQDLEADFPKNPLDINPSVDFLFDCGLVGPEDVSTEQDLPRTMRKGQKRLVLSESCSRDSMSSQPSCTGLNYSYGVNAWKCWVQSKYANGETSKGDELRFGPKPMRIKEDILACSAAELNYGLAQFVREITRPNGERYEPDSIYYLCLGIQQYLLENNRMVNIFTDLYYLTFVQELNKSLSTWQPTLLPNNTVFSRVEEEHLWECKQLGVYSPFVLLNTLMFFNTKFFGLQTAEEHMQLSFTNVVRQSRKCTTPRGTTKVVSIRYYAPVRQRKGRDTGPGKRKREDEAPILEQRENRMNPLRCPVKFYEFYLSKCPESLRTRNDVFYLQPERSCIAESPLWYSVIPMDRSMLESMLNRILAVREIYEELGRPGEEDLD
log2 fold change [1]: -0.03 | log2 fold change [2]: 0.055 | log2 fold change [3]: -0.02 | log2 fold change [4]: 0.043 | log2 fold change [5]: 0.103

YIPF5 isoform 3 (UniProt Q969M3)
log2 fold change [1]: 0 | log2 fold change [2]: 0.025 | log2 fold change [3]: 0.018 | log2 fold change [4]: 0.002 | log2 fold change [5]: 0.08

ZRANB2 (UniProt O95218)
log2 fold change [1]: -0.002 | log2 fold change [2]: -0.073 | log2 fold change [3]: -0.07 | log2 fold change [4]: 0.021 | log2 fold change [5]: 0.093

ZNF239 (UniProt Q16600)
log2 fold change [1]: -0.17 | log2 fold change [2]: -0.151 | log2 fold change [3]: -0.06 | log2 fold change [4]: -0.082 | log2 fold change [5]: 0.06

YBX1 (UniProt P67809)
log2 fold change [1]: 0.105 | log2 fold change [2]: -0.228 | log2 fold change [3]: -0.143 | log2 fold change [4]: 0.115 | log2 fold change [5]: 0.052

ZCCHC9 (UniProt Q8N567)
log2 fold change [1]: 0.173 | log2 fold change [2]: -0.074 | log2 fold change [3]: -0.202 | log2 fold change [4]: 0.222 | log2 fold change [5]: 0.023

YY1 (UniProt P25490)
log2 fold change [1]: 0.013 | log2 fold change [2]: -0.006 | log2 fold change [3]: -0.033 | log2 fold change [4]: -0.015 | log2 fold change [5]: 0.084

YWHAZ (UniProt P63104)
log2 fold change [1]: -0.012 | log2 fold change [2]: 0.035 | log2 fold change [3]: -0.031 | log2 fold change [4]: -0.033 | log2 fold change [5]: -0.025

ZNF512 (UniProt Q96ME7)
log2 fold change [2]: -0.117 | log2 fold change [5]: -0.363

ZNF217 (UniProt O75362)
UniProt O75362, sequence (O75362 whole entry, looked up): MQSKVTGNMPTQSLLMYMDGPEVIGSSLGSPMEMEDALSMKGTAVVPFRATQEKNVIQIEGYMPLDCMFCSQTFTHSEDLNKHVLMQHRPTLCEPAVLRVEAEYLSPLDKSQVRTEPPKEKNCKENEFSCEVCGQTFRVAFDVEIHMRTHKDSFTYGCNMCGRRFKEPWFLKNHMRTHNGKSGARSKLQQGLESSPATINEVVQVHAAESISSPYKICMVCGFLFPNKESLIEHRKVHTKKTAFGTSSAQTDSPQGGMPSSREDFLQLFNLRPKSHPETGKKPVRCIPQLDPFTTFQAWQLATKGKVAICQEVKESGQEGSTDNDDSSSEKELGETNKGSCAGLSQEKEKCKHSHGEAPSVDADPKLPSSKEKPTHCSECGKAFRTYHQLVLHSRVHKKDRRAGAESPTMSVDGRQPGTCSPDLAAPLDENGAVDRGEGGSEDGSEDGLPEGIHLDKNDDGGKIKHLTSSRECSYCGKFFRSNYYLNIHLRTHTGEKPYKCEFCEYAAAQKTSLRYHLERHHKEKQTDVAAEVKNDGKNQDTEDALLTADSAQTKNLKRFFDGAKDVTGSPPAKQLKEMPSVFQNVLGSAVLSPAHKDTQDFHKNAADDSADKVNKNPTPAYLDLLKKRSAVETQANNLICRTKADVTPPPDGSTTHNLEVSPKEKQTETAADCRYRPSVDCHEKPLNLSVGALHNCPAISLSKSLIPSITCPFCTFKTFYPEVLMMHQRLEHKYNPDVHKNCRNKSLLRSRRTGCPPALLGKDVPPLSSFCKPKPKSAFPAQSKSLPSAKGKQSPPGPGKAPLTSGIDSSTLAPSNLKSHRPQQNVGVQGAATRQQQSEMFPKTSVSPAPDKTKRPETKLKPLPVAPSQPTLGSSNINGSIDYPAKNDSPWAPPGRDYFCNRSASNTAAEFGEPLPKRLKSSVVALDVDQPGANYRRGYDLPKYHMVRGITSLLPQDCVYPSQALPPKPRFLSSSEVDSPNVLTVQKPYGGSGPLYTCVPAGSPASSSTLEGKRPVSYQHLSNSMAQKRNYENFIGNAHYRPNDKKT
log2 fold change [1]: -0.017 | log2 fold change [2]: 0.048 | log2 fold change [3]: 0.163 | log2 fold change [4]: -0.003 | log2 fold change [5]: 0.306 (active)

ZFAND5 (UniProt O76080)
log2 fold change [1]: -0.025 | log2 fold change [2]: -0.21 | log2 fold change [3]: -0.129 | log2 fold change [4]: -0.024 | log2 fold change [5]: 0.143

ZBTB43 (UniProt O43298)
UniProt O43298, sequence (O43298 whole entry, looked up): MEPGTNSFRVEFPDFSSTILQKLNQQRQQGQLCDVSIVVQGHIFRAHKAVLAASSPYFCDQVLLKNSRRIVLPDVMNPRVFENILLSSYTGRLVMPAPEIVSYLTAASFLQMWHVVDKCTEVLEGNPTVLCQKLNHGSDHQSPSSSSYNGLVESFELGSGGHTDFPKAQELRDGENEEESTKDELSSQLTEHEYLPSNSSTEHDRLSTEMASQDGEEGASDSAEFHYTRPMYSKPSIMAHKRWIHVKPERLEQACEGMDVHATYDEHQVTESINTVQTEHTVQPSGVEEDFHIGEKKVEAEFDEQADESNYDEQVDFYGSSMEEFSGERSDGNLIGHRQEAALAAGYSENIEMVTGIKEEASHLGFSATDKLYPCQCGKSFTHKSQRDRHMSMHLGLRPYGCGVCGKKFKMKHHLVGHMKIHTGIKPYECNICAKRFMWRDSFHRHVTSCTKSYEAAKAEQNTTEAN
log2 fold change [1]: -0.105 | log2 fold change [2]: 0.013 | log2 fold change [3]: 0.055 | log2 fold change [4]: -0.097 | log2 fold change [5]: -0.08

YLPM1 (UniProt P49750)
log2 fold change [1]: -0.092 | log2 fold change [2]: 0.11 | log2 fold change [3]: 0.104 | log2 fold change [4]: 0.005 | log2 fold change [5]: -0.052

ZDHHC5 (UniProt Q9C0B5)
log2 fold change [1]: 0.015 | log2 fold change [2]: 0.007 | log2 fold change [3]: 0.04 | log2 fold change [4]: -0.013 | log2 fold change [5]: 0.077

YIPF6 (UniProt Q96EC8)
log2 fold change [1]: 0.062 | log2 fold change [2]: -0.04 | log2 fold change [3]: 0.114 | log2 fold change [4]: 0.103 | log2 fold change [5]: 0.015

ZEB2 (UniProt O60315)
log2 fold change [1]: -0.125 | log2 fold change [3]: 0.137 | log2 fold change [4]: 0.368

YPEL5 (UniProt P62699)
log2 fold change [1]: -0.066 | log2 fold change [2]: 0.044 | log2 fold change [3]: 0.016 | log2 fold change [5]: -0.081

YIPF4 (UniProt Q9BSR8)
log2 fold change [1]: -0.027 | log2 fold change [2]: 0.001 | log2 fold change [3]: -0.019 | log2 fold change [4]: 0.027 | log2 fold change [5]: 0.046

ZADH2 (UniProt Q8N4Q0)
log2 fold change [1]: 0.012 | log2 fold change [2]: -0.039 | log2 fold change [3]: -0.076 | log2 fold change [4]: -0.026 | log2 fold change [5]: 0.008

YWHAZ (UniProt E7ESK7)
log2 fold change [1]: 0.066 | log2 fold change [2]: 0.009 | log2 fold change [4]: 0.083 | log2 fold change [5]: 0.052

Reference: the supplement of paper PMC10849652
